Compound activity (PubChem)
HT1080 IDH1KD tx: HT-1080 IDH1 knockdown cell toxicity (counter line); HT-1080 IDH1 knockdown viability, ATP luminescence, 48 h; Potency, µM (top dose mostly 46.1 µM), for the others: at the top dose activity, negative = toxicity, most hits filed as cytotoxic; 360,000 compounds, 2% hits; AID 686971;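 further: 0% = DMSO wells and -100% = cell-free medium wells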
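Luminescent ATP read-out (CellTiter-Glo, 10 min at room temperature) after 48 h compound exposure at 37 °C gave viability of IDH1-knockdown HT-1080 cells. Activity was normalised to DMSO and cell-free wells, then fitted as concentration-response curves.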
ATXN2 expr inh: reduces ATXN2 reporter expression in HEK-293 cells; 360,000 compounds, 0.72% hits; HEK-293 ATXN2-luciferase reporter, luminescence, 24 h; AID 1745845; Potency, µM (series often up to 57 µM), without a hit: top-dose activity change, negative = inhibition, actives largely listed as inhibitors; further: on the % scale 0 is the no-effect control and ±100 the full control effect; nearly all actives have a fitted effect of over 55% in size
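qHTS (up to 57 uM final) was run with 24 h compound exposure of reporter cells at 37 °C. Each well was multiplexed: SteadyGlo luminescence measured ATXN2-luciferase expression after a fluorogenic Gly-Phe-AFC viability readout (25 uM final).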
HepG2 tox: HepG2 cytotoxicity, counter-screen for TGF-b inhibitors. HepG2 CAGA-GFP viability, ATP luminescence, 18 h. 410,000 compounds, 0.76% hits. Potency, µM (series often up to 46.1 µM), without a hit: top-dose activity change, negative = cytotoxicity, most hits filed as cytotoxic
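CellTiter-Glo luminescence gave cytotoxicity after 18 hours at 37 degrees C. The cells were HepG2 CAGA-GFP in 1% FBS DMEM, stimulated with 500 pg/mL TGF-beta after compound addition. %Activity was normalised to no-cell wells (complete cell-killing) and DMSO (no toxicity), and curves were fitted and classified.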
HT1080NT lethal: kills 2HG-producing HT-1080-NT fibrosarcoma cells; HT-1080-NT fibrosarcoma viability, CellTiter-Glo ATP luminescence, 48 h; Potency, µM (highest dose often 46.1 µM), for inactives: at the top dose activity, negative = less viability, actives largely listed as cytotoxic; 360,000 compounds, 1.6% hits; AID 686970;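 further: NT is the 2HG producing partner of a matched IDH1 knockdown line; 0% = DMSO-treated cells and -100% = media-only wells without cells; nearly all actives have a fitted effect of over 55% in size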
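Toxicity toward the 2HG-producing NT line was scored as %Activity, normalised to DMSO and no-cell wells, from CellTiter-Glo luminescence after 48 hours' treatment.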
S2 tox: reduces viability in counter-screen for ATXN expression inhibitors | Potency, µM (highest dose often 56.7 µM), actives largely listed as cytotoxic | S2 cells (HEK-293 line with an ATXN2-luciferase reporter) viability, CellTiter-Fluor protease fluorescence, 24 h | 400,000 compounds, 0.49% hits | AID 651635; further: nearly all actives have a fitted effect of over 40% in size
TGFb SMAD3 inh: TGF-b pathway inhibition. 410,000 compounds, 1.2% hits. HepG2 CAGA-GFP TGF-b/SMAD3 reporter, GFP fluorescence, 18 h; TGF-beta stimulated, 500 pg/mL final. Potency, µM (top dose mostly 46.1 µM), for inactives: at the highest dose activity, negative = inhibition, usual class: inhibitors; further: on the % scale 0 is the no-effect control and ±100 the full control effect; nearly all actives have a fitted effect of over 65% in size
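HEPG2 CAGA-GFP reporter cells (1000/well, DMEM with 1% FBS) received compounds, then recombinant TGF-beta at 500 pg/mL final for 18 hours at 37 degrees C. Per-cell GFP summed per well was normalised to unstimulated and stimulated DMSO controls before curve fitting.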
* marks the source's active call; other numbers are inactive results; i = inactive; ? = inconclusive; . = not tested or not shown; [ ] = another dose, or the depositor's remark. This is a sample that favours compounds with a hit; in the whole collection about 3.8% have one here. The call rests on the fitted dose curve; in most records, active means well fitted curve in the direction sought with a large enough effect; inconclusive means small, poorly fitted or top-dose-only effect, or another doubt; inactive means no such curve, though single readings can be large; an effect the other way counts as inactive or inconclusive. Potency means the concentration at half of the fitted maximal effect.

SMILES	HT1080 IDH1KD tx	ATXN2 expr inh	HepG2 tox	HT1080NT lethal	S2 tox	TGFb SMAD3 inh
O=C(COc1ccccc1[N+](=O)[O-])N/N=C/C=C/c1ccco1	10.3%	25.3%	-19.4%	7.8%	i	-18.8%
Cc1ccc2oc3c(c(=O)c2c1)C(c1ccccc1F)N(CCCN(C)C)C3=O (stereo not drawn)	.	.	-8.6%	.	.	-4.5%
CCCCCCCCCCCCCCCCCCN(C)C	.	5.0%	.	.	i	.
COc1ccc(C2C3=C(Nc4ncnn42)c2ccccc2CCC3)cc1 (stereo not drawn)	-2.0%	-0.8%	-1.9%	-5.5%	i	-30.8%
Cc1ccc(C(=O)Nc2ccc(NC(=O)c3ccco3)c(C)c2)cc1	-2.2%	14.6%	-2.3%	8.0%	i	0.2%
CC(CC(=O)Nc1ccc2c(c1)c(=O)n(C)n2-c1cccs1)c1ccccc1 (stereo not drawn)	4.11µM*	-3.7%	-4.5%	?	?	8.2%
O=C(O)c1ccc(NS(=O)(=O)c2ccc3c(c2)C2C=CCC2C(c2ccccc2F)N3)cc1 (stereo not drawn)	-15.2%	3.0%	-0.6%	-22.7%	i	-1.6%
Cc1cc(C(=O)NOCCO)c(Nc2ccc(I)cc2F)n(C)c1=O	.	-4.7%	.	.	.	.
COc1cccc(S(=O)(=O)NCc2ccc(C(=O)Nc3ccc(Cl)c(Cl)c3)cc2)c1	-19.7%	-10.8%	-35.9%	-11.9%	i	?
Fc1ccccc1CNc1ccc(Cl)cc1	-19.8%	-0.7%	-20.2%	2.7%	i	3.4%
COC(=O)c1ccc(NC(=O)CN(Cc2ccccc2)S(=O)(=O)c2ccc(Cl)cc2)cc1	.	?	-21.5%	.	?	17.8µM*
O=C1C=C(Nc2ccc(F)cc2)c2ccccc2C1=O	?	?	4.47µM*	?	i	3.98µM*
CCCN(Cc1cc2cccc(C)c2[nH]c1=O)C(=O)c1cccc(Cl)c1	.	-2.1%	-21.1%	.	i	-14.1%
O=C(NC1CC1)c1sc2cc(Cl)ccc2c1Cl	5.9%	23.5%	-23.0%	6.7%	i	-2.1%
CCOC(=O)COc1ccc(/C=C/[N+](=O)[O-])c(OCC(=O)OCC)c1	5.62µM*	8.91µM*	-64.4%	7.94µM*	10µM*	?
COc1ccc(NC(=S)N/N=C/c2ccc(F)c(F)c2)cc1	20.6µM*	-22.1%	-4.9%	?	?	-13.6%
C1CCCCCC(NCCN2CCNCC2)CCCCC1	18.4µM*	?	-6.7%	20.6µM*	?	?
CC1=NN(c2ccccc2)C(=O)/C1=C/C=C/C=C/N(C)C	?	?	-6.2%	-11.4%	14.1µM*	13.3%
COc1ccc(Br)cc1C(C[N+](=O)[O-])c1c(N)n(C)c(=O)n(C)c1=O (stereo not drawn)	?	.	15.8µM*	?	.	10µM*
Cc1ccc2nc(-c3ccco3)c(Cc3ccccc3)n2c1	23.1µM*	4.2%	-15.2%	?	?	?
CCOC(=O)N1CCN([N+]([O-])=NOc2cc(ON=[N+]([O-])N3CCN(C(=O)OCC)CC3)c([N+](=O)[O-])cc2[N+](=O)[O-])CC1	.	5.0%	.	.	.	.
Cc1ccc(NC2=CC(=O)C(=O)c3ccccc32)c(C)c1	0.8%	.	5.01µM*	5.9%	?	?
COc1ccc2nc3n(c(=O)c2c1)-c1cc2ccccc2cc1C(=O)NC3Cc1ccccc1 (stereo not drawn)	-6.1%	-21.9%	-8.9%	-15.5%	?	1.1%
O=C(O)c1ccccc1[O-].O=C(O)c1ccccc1[O-].[Zn+2]	.	.	.	.	i	.
CN(Cc1ccccc1)C1=CC(=[N+]2CCCCC2)CC(C)(C)C1	?	?	-25.6%	?	i	11.2µM*
COc1ccc(N2CCN(C(=O)c3[nH]c(C(F)(F)F)nc3-c3ccccc3)CC2)cc1	?	-2.5%	-5.0%	-29.9%	i	7.7%
O=C1/C(=C/c2ccccc2F)SC(=S)N1CC(=O)N1CCCCC1c1cccnc1 (stereo not drawn)	-9.6%	.	12.6µM*	-1.6%	?	?
CCc1c(O)cc(O)c(C(=O)c2ccc(OCCN3CCOCC3)c(OC)c2)c1CC(=O)N(CCOC)CCOC	.	1.09µM*	.	.	.	.
OC[C@H]1O[C@@H](c2nc3ccc(-c4nc(-c5ccc(Br)cc5)no4)cc3[nH]2)C[C@@H]1O	18.4µM*	-48.9%	-28.7%	18.4µM*	?	7.2%
